Out of some 5,500 compounds screened, about 2,000 (36%) were called active. Another 18% or so got no clear call; they are omitted. Rule as the data show it: active = normalized growth mostly below about 0.91 (no sharp cut-off); inconclusive = no clear call, values can overlap the other calls; inactive = mostly above about 0.92. The list shows a part of the results.
Assay: chemical genetic growth profiling, strain panel (AID 1159580);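 also: tested at 20 µM; growth read once vehicle control cultures reached saturation at 30 °C; 1 = growth at the plate median or of vehicle wells; lower values mean less growth of the strain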
Conditions: S. cerevisiae deletion strains, growth OD
[1] = locus YGR078C, strain PAC10, hits give low values
[2] = locus YHR030C, strain SLT2, hits give low values
[3] = locus YJL095W, strain BCK1, hits give low values
[4] = locus YMR263W, strain SAP30, hits give low values
[5] = locus YMR307W, strain GAS1, hits give low values
[6] = locus YPL055C, strain LGE1, hits give low values

Measured: normalized growth

CC(C)CCCC(C)C1CCC2C3CCC4CC(=O)CCC4(C)C3CCC12C (stereo not drawn)
inactive: locus YAL013W, strain DEP1, hits give low values 1.01 | locus YBR021W, strain FUR4, hits give low values 1.02 | locus YBR229C, strain ROT2, hits give low values 1 | locus YCL029C, strain bik1, hits give low values 1.02 | locus YDL035C, strain GPR1, hits give low values 1.06 | locus YDL074C, strain BRE1, hits give low values 1.07 | locus YDL101C, strain DUN1, hits give low values 1.02 | locus YDL134C, strain PPH21, hits give low values 1.03 | locus YDL185W, strain tfp1, hits give low values 1.01 | locus YDL192W, strain arf1, hits give low values 1.05 | locus YDR101C, strain arx1, hits give low values 1.02 | locus YDR150W, strain NUM1, hits give low values 1 | locus YDR162C, strain NBP2, hits give low values 1.05 | locus YDR318W, strain mcm21, hits give low values 1.01 | locus YDR388W, hits give low values 1.02 | locus YDR502C, strain sam2, hits give low values 1.01 | locus YEL061C, strain CIN8, hits give low values 1.02 | locus YER110C, hits give low values 1.02 | locus YER155C, strain BEM2, hits give low values 1 | locus YER167W, strain BCK2, hits give low values 1 | locus YGL078C, strain dbp3, hits give low values 1.02 | locus YGL086W, strain mad1, hits give low values 1.02 | locus YGL248W, strain PDE1, hits give low values 1.04 | [1] 1.03 | locus YGR135W, strain pre9, hits give low values 1.03 | locus YGR252W, strain gcn5, hits give low values 1 | [2] 1.02 | locus YHR079C, strain IRE1 (second series), hits give low values 1 | locus YHR094C, strain hxt1, hits give low values 1.04 | locus YHR129C, strain ARP1, hits give low values 1.02 | locus YHR200W, strain rpn10, hits give low values 1.01 | locus YIL066C, strain RNR3, hits give low values 1.05 | locus YIL073C, strain SPO22, hits give low values 1.11 | locus YIL125W, strain kgd1, hits give low values 1.01 | locus YIR030C, strain dcg1, hits give low values 1.02 | [3] 1.06 | locus YJL134W, strain LCB3, hits give low values 1.01 | locus YJL168C, strain set2, hits give low values 1.01 | locus YJL187C, strain SWE1 (second series), hits give low values 1.03 | locus YJR043C, strain POL32, hits give low values 1.02 | locus YJR075W, strain HOC1, hits give low values 1.03 | locus YKL009W, strain mrt4, hits give low values 1.06 | locus YKL068W, hits give low values 1.01 | locus YKL085W, strain MDH1 (second series), hits give low values 1.02 | locus YKL085W, strain MDH1, hits give low values 1.02 | locus YKL190W, strain CNB1, hits give low values 1 | locus YKR001C, strain vps1, hits give low values 1.09 | locus YLR039C, strain RIC1, hits give low values 1.08 | locus YLR058C, strain SHM2, hits give low values 1.03 | locus YLR102C, strain apc9, hits give low values 1.02 | locus YLR262C, strain YPT6, hits give low values 1.09 | locus YLR268W, strain sec22, hits give low values 1.06 | locus YLR330W, strain CHS5, hits give low values 1.02 | locus YLR342W, strain FKS1 (second series), hits give low values 1.06 | locus YLR371W, strain rom2, hits give low values 1.01 | locus YLR418C, strain cdc73, hits give low values 1.05 | locus YML016C, strain PPZ1, hits give low values 1.02 | locus YML032C, strain rad52, hits give low values 1.02 | locus YML124C, strain tub3, hits give low values 1.01 | locus YMR078C, strain ctf18, hits give low values 1.01 | locus YMR223W, strain ubp8, hits give low values 1.04 | [4] 1.02 | [5] 1.19 | locus YNL067W, strain RPL9B, hits give low values 1.02 | locus YNL128W, strain TEP1, hits give low values 1.06 | locus YNL153C, strain GIM3, hits give low values 1.03 | locus YNL233W, strain BNI4, hits give low values 1 | locus YNL250W, strain rad50, hits give low values 1.02 | locus YNL271C, strain bni1, hits give low values 1.01 | locus YNL298W, strain CLA4, hits give low values 1.01 | locus YNL307C, strain MCK1, hits give low values 1.01 | locus YNL322C, strain KRE1, hits give low values 1.01 | locus YNR052C, strain pop2, hits give low values 1.01 | locus YOL012C, strain htz1 1.43 | locus YOL147C, strain pex11, hits give low values 1.01 | locus YOR061W, strain CKA2, hits give low values 1.04 | locus YOR069W, strain VPS5, hits give low values 1.01 | locus YOR136W, strain idh2, hits give low values 1.02 | locus YOR144C, strain elg1, hits give low values 1.01 | locus YOR184W, strain ser1, hits give low values 1.07 | locus YOR316C, strain cot1, hits give low values 1.02 | [6] 1.03 | locus YPL241C, strain CIN2, hits give low values 1.01 | locus YPR119W, strain clb2, hits give low values 1.01 | locus YPR141C, strain kar3, hits give low values 1.02 | locus YPR163C, strain tif3, hits give low values 1.03 | locus YPR167C, strain met16, hits give low values 1.02 | strain wtn01, hits give low values 1.04

CC(=O)[C@H]1CC[C@H]2[C@@H]3CC[C@H]4C[C@H](O)CC[C@]4(C)[C@H]3C(=O)C[C@]12C
inactive: locus YAL040C, strain CLN3, hits give low values 0.999 | locus YCL061C, strain MRC1 (second series), hits give low values 0.995 | locus YDR363W, strain ESC2, hits give low values 0.983 | locus YER002W, strain NOP16, hits give low values 0.993 | [1] 0.994 | [4] 1 | [5] 0.981 | locus YNL175C, strain NOP13, hits give low values 0.974 | locus YNL197C, strain WHI3, hits give low values 0.994 | locus YNL224C, strain SQS1, hits give low values 1.01 | locus YOR083W, strain WHI5 (second series), hits give low values 0.997 | [6] 0.947

C[C@]12CCC3C(CC[C@H]4C[C@H](O)CC[C@]34C)C1CCC2=O (stereo partly drawn)
active: [2] 0.63 | locus YHR079C, strain IRE1, hits give low values 0.831 | [3] 0.736 | locus YJR066W, strain TOR1, hits give low values 0.815
inactive: locus YLR113W, strain HOG1, hits give low values 0.912 | locus YNL183C, strain NPR1, hits give low values 0.837 | locus YOR231W, strain MKK1, hits give low values 0.861 | locus YPL256C, strain CLN2, hits give low values 0.853

— PubChem BioAssay AID1159580 (chemical genetic matrix, 2015)
